Assay results from PubChem BioAssay (NCATS).
Where “and” joins values, the source holds several entries; their conditions need not be identical. Equal values may be shown once. Inconclusive results are not listed. Calls of active or inactive are those of the source. Calls come from the whole dose curve; as a rule, active = well fitted curve in the direction sought with a large enough effect; inconclusive = small, poorly fitted or top-dose-only effect, or another doubt; inactive = no such curve, though single readings can be large; an effect the other way counts as inactive or inconclusive.
% is set by controls: 0 for no effect and ±100 for the full control effect.

Target: Papain (Carica papaya) (UniProt P00784)
Sequence (P00784 whole entry, looked up): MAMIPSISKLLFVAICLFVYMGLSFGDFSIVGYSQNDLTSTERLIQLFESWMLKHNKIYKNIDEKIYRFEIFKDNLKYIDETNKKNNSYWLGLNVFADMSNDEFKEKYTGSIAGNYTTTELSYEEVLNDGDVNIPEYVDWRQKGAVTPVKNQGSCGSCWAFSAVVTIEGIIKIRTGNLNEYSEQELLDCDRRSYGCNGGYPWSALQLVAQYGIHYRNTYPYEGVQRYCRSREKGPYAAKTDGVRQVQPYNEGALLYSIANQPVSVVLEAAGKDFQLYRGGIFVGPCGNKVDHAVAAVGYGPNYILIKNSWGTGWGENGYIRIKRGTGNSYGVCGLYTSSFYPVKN
Experiment: Primary qHTS assay for inhibitors of the protease papain (AID 1645873);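 note: papain turnover of Z-FR-AMC read as the AMC fluorescence gain over 10 min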
Details: papain Z-FR-AMC cleavage, AMC fluorescence; series mostly up to 49.8 µM; activity change, negative = inhibition: at the top concentration
With `NC(N)=NCc1cccc(I)c1` the “activity change, negative = inhibition” value was -1.71% (inactive).
For `CCOC(=O)[C@H](CCc1ccccc1)N[C@@H](C)C(=O)N1[C@H](C(=O)O)C[C@H]2CCCC[C@@H]21`, the “activity change, negative = inhibition” value was 33.6% (inactive).
With `CN=C(N)NCCC[C@H](N)C(=O)O` the “activity change, negative = inhibition” value was -3.69% (inactive).

Test system: not listed separately
Experiment: Primary qHTS for inhibitors of nuclear receptor binding SET domain protein 2 (NSD2) in an isogenic RCH-ACV NSD2 p.E1099K mutant (9B) (AID 1645876); note: nearly all actives have a fitted effect of over 70% in size; note: potency is the fitted concentration of half-maximal effect
Details: RCH-ACV (leukaemia line) NSD2 E1099K (9B) viability, CellTiter-Glo, 72 h; series mostly up to 44.9 µM; activity change, negative = viability loss: at the top concentration
With `CC[C@H](c1ccc(O)cc1)[C@@H](CC)c1ccc(O)cc1` the Potency was 11.9 µM (active).
For `COc1cc([C@H]2Oc3cc([C@H]4Oc5cc(O)cc(O)c5C(=O)[C@@H]4O)ccc3O[C@@H]2CO)ccc1O`, the “activity change, negative = viability loss” value was 9.5% (inactive).
With `Nc1ccc(C(=O)NCC(=O)O)cc1` the “activity change, negative = viability loss” value was 4.78% (inactive).
With `CCN1CCN(C(=O)N[C@@H](C(=O)N[C@@H]2C(=O)N3C(C(=O)O)=C(CSc4nnnn4C)CS[C@H]23)c2ccc(O)cc2)C(=O)C1=O` the Potency was “inactive”.
With `c1ccc(CC2=NCCN2)cc1` the Potency was 8.41 µM (active).
With `O=C(O)Cc1csc(-c2ccc(Cl)cc2)n1` the “activity change, negative = viability loss” value was 1.15% (inactive).
With `CC(=O)Nc1ccc(OC(=O)c2ccccc2OC(C)=O)cc1` the “activity change, negative = viability loss” value was 3.41% (inactive).
In the case of `N[C@H](C(=O)O)[C@@H](O)c1ccc(O)c(O)c1`, the “activity change, negative = viability loss” value is reported as -20.3% (inactive).
In the case of `FC(F)(F)C(F)(F)C(F)(F)C(F)(F)C(F)(F)C(F)(F)C(F)(F)C(F)(F)Br`, the “outcome” value is reported as “inactive”.
For `NC(=O)n1c(O)c(C(=O)c2cccs2)c2cc(Cl)ccc21`, the “activity change, negative = viability loss” value was 6.62% (inactive).
In the case of `CC[C@]12CCCN3CCc4c(n(c5ccccc45)C(=O)C1)[C@@H]32`, the Potency is reported as 8.41 µM (active) and 8.17 µM (active).
In the case of `CN1CCc2cccc3c2[C@H]1Cc1ccc(O)c(O)c1-3`, the Potency is reported as 6.68 µM (active).
For `O[C@@H](c1cc(C(F)(F)F)nc2c(C(F)(F)F)cccc12)[C@H]1CCCCN1`, the Potency was 7.5 µM (active).
